Experimental findings from PubChem BioAssay (NCATS) are described below.

Values joined by “and” are separate entries in the source; they are usually repeats but may differ in a detail not shown here. Identical values can stand only once. Values without a mark were called inactive. Results filed as inconclusive are left out. Active and inactive are the calls of the source. Unless noted, the call rests on the fitted dose curve; in most records, active means well fitted curve in either direction with a large enough effect (not every such curve was filed as active); inconclusive means small, poorly fitted or top-dose-only effect, or another doubt; inactive means flat fitted curve, though single readings scatter. A value given as a limit tells only on which side of the number the result lay.

Experiment [1] in a line: AP1 Signaling Pathway (AID 357). Further: on the % scale 0 is the no-effect control and ±100 the full control effect. As to conditions: ME-180 AP-1-bla reporter, EGF-induced, beta-lactamase ratio, 5 h. The method in brief:
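AP-1-bla ME-180 cells with beta-lactamase reporter under AP-1 response element, stimulated with EC50 EGF; compounds titrated, 5 hours at 37 degrees Celsius. CCF4 read at 460/530 nm ratio; positive and negative modulators judged by AC50.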

Experiment [2] addresses Cytochrome P450 1A2 (Homo sapiens) (UniProt P05177). In words: p450-cyp1a2 (AID 410; calls by dose curve; further: potency means the concentration at half of the fitted maximal effect;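 on activity change, negative = inhibition: -100% = full effect of reference inhibitor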). As to conditions: recombinant CYP1A2, luciferin-ME demethylation, luminescence; series mostly up to 25.6 µM. The method in brief: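 20nM CYP1A2, 100uM Luciferin-ME (=Km), 100mM KPO4; cpd 10 min RT; +NADPH regen, 60 min RT; stop/detect 20 min; luminescence. Normalized to furafylline 57 uM = full inhibition.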

Experiment [3] is described as follows: NFAT Signaling Pathway (AID 444).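 Further: carbachol stimulus at about its EC50 of 1 µM final; on the % scale 0 is the no-effect control and ±100 the full control effect.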 As to conditions: Jurkat NFAT-bla M1, carbachol, beta-lactamase ratio, 5 h. The method in brief:
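Jurkat cells carrying an NFAT-driven β-lactamase reporter and co-transfected muscarinic M1 receptor were treated with compound plus carbachol (1 uM final, an EC50 level) for 5 h at 37 °C. CCF4 loading followed for 1 h at RT; 460/530 nm ratio gave %activity.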

Experiment [4] concerns the target Glucocorticoid receptor (Homo sapiens) (UniProt P04150). As to the kind of experiment: GR-GFP Redistribution (AID 450;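 active means compounds whose dose series gives a full or clear partial fitted curve of increased nuclear translocation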; further: potency means the concentration at half of the fitted maximal effect). As to conditions: U2OS GR-GFP nuclear translocation, laser cytometry, 2 h.
The target is the same in experiment [5]. As to the kind of experiment: GR-EFC Redistribution (AID 451; calls by dose curve; further: potency means the concentration at half of the fitted maximal effect). As to conditions: CHO-K1 GR-EFC translocation, beta-gal luminescence, 2 h. The method in brief: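 CHO-K1 cells stably expressing nuclear-localized β-gal enzyme acceptor and GR fused C-terminally to the enzyme donor fragment; ligand-driven nuclear translocation restores β-gal by complementation. Compounds titrated up to 46 uM final, 2 h at 37 °C; luminescence read.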

The target of experiment [6] is Mitogen-activated protein kinase 10 (Mus musculus) (UniProt Q61831). As to the kind of experiment: JNK3 AlphaScreen Assay (AID 530).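 Further: kinase came from lysate of stimulated human HepG2 cells.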 Further: potency means the concentration at half of the fitted maximal effect. On activity change, negative = inhibition: on the % scale 0 is the no-effect control and ±100 the full control effect. As to conditions: JNK3 lysate, c-Jun phosphorylation; series mostly up to 57.1 µM. The method in brief: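 Biotinylated GST-cJun(1-79) served as substrate for JNK3 in HepG2 lysates stimulated with IL-1beta and TNF-alpha. ATP was 10 uM final, pH 7.6. Ser73 phosphorylation was quantified by AlphaScreen (680 nm excitation).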
(Bead proximity is the source of the signal in Alpha formats.)

Experiment [7] can be described thus: Stat Signaling Pathway (AID 446).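 Further: ME-180 cervical cancer cells given 40 pM IL-6 alongside compound; SIE-controlled beta-lactamase reporter measured as 460/530 nm FRET emission ratio; on the % scale 0 is the no-effect control and ±100 the full control effect.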 As to conditions: ME-180 (cervical carcinoma) SIE beta-lactamase reporter, IL-6 stimulated, 5 h. The method in brief: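 Emission at 460 and 530 nm (excitation 405 nm) reports SIE-controlled beta-lactamase in ME-180 cells. Cells received compound with 40 pM IL-6 for 5 hrs at 37 C; data scaled between 300 pM IL-6 and 125 nM JAK-inhibitor controls.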

Sequence of Cytochrome P450 1A2 (Homo sapiens) (P05177 whole entry, looked up): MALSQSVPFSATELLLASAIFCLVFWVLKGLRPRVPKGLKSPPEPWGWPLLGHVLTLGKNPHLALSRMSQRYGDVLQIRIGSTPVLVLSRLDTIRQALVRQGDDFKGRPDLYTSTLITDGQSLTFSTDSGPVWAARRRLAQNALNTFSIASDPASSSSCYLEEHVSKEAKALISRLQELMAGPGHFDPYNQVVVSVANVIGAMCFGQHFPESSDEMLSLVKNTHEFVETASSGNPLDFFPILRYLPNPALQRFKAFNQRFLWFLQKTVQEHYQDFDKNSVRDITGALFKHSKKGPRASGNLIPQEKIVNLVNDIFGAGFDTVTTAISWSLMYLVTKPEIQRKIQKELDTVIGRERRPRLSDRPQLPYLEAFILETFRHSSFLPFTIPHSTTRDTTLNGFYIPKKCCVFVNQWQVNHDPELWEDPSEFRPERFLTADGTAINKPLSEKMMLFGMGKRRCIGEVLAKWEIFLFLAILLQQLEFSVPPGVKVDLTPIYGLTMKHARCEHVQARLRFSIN
Sequence of Glucocorticoid receptor (Homo sapiens) (P04150 whole entry, looked up, the tested form may be a part): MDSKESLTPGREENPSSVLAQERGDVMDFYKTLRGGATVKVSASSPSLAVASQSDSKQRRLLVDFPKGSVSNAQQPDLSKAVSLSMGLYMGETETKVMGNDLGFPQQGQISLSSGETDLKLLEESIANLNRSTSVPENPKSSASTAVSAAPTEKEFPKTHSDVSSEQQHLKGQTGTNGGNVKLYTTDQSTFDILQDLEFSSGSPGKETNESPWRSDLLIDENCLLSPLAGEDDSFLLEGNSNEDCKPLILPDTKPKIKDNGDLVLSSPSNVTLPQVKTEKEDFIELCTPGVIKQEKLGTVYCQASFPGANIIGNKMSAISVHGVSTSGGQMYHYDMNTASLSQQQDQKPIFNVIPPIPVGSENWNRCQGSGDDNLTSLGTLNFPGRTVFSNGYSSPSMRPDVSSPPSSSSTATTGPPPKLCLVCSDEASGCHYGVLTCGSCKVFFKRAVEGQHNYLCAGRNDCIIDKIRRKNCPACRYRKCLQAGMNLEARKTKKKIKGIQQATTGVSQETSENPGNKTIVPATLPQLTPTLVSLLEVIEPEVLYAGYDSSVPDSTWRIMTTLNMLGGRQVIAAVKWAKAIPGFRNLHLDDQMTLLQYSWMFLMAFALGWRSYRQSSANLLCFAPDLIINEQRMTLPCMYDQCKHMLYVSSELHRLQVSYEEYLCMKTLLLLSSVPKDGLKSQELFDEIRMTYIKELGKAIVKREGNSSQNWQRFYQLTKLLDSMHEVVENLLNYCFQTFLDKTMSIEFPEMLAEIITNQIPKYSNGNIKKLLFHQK

Regarding `C=Cc1c(C)c2cc3[nH]c(cc4nc(cc5nc(cc1[nH]2)C(C)=C5CCC(=O)O)C(CCC(=O)O)=C4C)c(C)c3C=C`, the activity change, negative = inhibition in experiment [1] (at 38 µM (top of the series)) is -5.02%; in experiment [3] (at 38 µM (top of the series)), 10.7%. The Potency in experiment [2] was 6.31 µM (active); in experiment [4], more than 46 µM; in experiment [5], more than 46 µM; in experiment [6], 0.398 µM [activator] (active).

Regarding `CCN(CC)CCOC(=O)C1(C2CCCCC2)CCCCC1`, the activity change, negative = inhibition in experiment [1] (at 17.2 µM (top of the series)) was 21%; in experiment [1] (at 38 µM (top of the series)), 20.8%; in experiment [3] (at 17.2 µM (top of the series)) it was -68.8% (active); in experiment [3] (at 38 µM (top of the series)), -63.7% (active). Besides, the activity, negative = inhibition in experiment [7] (at 17.2 µM (top of the series)) is 0.488% and 9.07%; in experiment [7] (at 38 µM (top of the series)) it was -26%. Besides, the Potency entry in experiment [6] is “inactive”.

`Cc1c(Cl)cccc1Nc1ccccc1C(=O)O`: the activity change, negative = inhibition in experiment [1] (at 17.2 µM (top of the series)) was -25.1% and -19.5%; in experiment [3] (at 17.2 µM (top of the series)) it was -35.5%. Besides, the Potency is 3.16 µM (active) in experiment [2], more than 20.6 µM in experiment [4] and more than 20.6 µM in experiment [5]. In experiment [7] (at 17.2 µM (top of the series)), the activity, negative = inhibition was -15.1% and -25.4%. Moreover, the Potency result in experiment [6] was “inactive”.

On to `NC1CCN(c2cccc(Cl)n2)CC1`, for which the activity change, negative = inhibition is 2.98% in experiment [1] (at 38 µM (top of the series)) and -6.65% in experiment [3] (at 38 µM (top of the series)). The Potency was 20 µM (active) and 15.8 µM (active) in experiment [2]; more than 46 µM in experiment [4]; more than 46 µM in experiment [5]. In experiment [7] (at 38 µM (top of the series)), the activity, negative = inhibition was -14.3%. Also, in experiment [6], the Potency entry was “inactive”.

With `CN1[C@@H]2CC(OC(=O)[C@H](CO)c3ccccc3)C[C@H]1[C@@H]1O[C@@H]12` (some centres undefined), the results for the activity change, negative = inhibition in experiment [1] (at 17.2 µM (top of the series)) and in experiment [3] (at 17.2 µM (top of the series)) were -6.51% and -78.1% (active), respectively. In experiment [7] (at 17.2 µM (top of the series)), the activity, negative = inhibition is 3.51%.

On to `CC1(C)OC(=O)NC1=O`, for which the values for the activity change, negative = inhibition in experiment [1] (at 17.2 µM (top of the series)) and in experiment [3] (at 17.2 µM (top of the series)) were 5.67% and -1.86%, respectively. The Potency entry in experiment [2] and in experiment [6] was “inactive” in each case. In addition, the activity, negative = inhibition in experiment [7] (at 17.2 µM (top of the series)) was 1.25%. For the same compound, the Potency in experiment [4] and in experiment [5] was more than 20.6 µM in each case.

Take `C[C@@H]1C[C@H]2[C@@H]3C[C@H](F)C4=CC(=O)C=C[C@]4(C)[C@@]3(F)[C@@H](O)C[C@]2(C)[C@@]1(O)C(=O)CO`: the activity change, negative = inhibition in experiment [1] (at 17.2 µM (top of the series)) was -11.1%; in experiment [3] (at 17.2 µM (top of the series)), -28.6%. Besides, the activity, negative = inhibition in experiment [7] (at 17.2 µM (top of the series)) is -0.0687%.

For the compound `Cc1cc2c(cc1S(N)(=O)=O)S(=O)(=O)CCC2`, the results for the activity change, negative = inhibition in experiment [1] (at 17.2 µM (top of the series)) and in experiment [3] (at 17.2 µM (top of the series)) were 4.34% and 1.69%, respectively. Also, the Potency result in experiment [2] and in experiment [6] was “inactive” in each case. In addition, the activity, negative = inhibition in experiment [7] (at 17.2 µM (top of the series)) is -10.1%. Besides, the Potency in experiment [4] and in experiment [5] was more than 20.6 µM throughout.

Consider `OCCN1CCN(CCCN2c3ccccc3Sc3ccc(Cl)cc32)CC1`, for which the activity change, negative = inhibition in experiment [1] (at 17.2 µM (top of the series)) was 25.4% and 10.4%; in experiment [1] (at 38 µM (top of the series)), 7.4%. For the same compound, the activity, negative = inhibition in experiment [7] (at 17.2 µM (top of the series)) was -2.44% and -12%; in experiment [7] (at 38 µM (top of the series)) it was -28.9%. The Potency in experiment [4] is more than 20.6 µM; in experiment [5] it was > 46 µM and > 20.6 µM. For the same compound, in experiment [6], the Potency entry was “inactive”.
